Measurements as given in PubChem BioAssay (NCATS).
Calls of active or inactive are those of the source. Unless noted, calls follow the shape of the full dose curve.

What was measured:
[1] = molecular target: Estrogen receptor (Homo sapiens) (UniProt P03372); assay: qHTS assay for small molecule agonists of estrogen receptor alpha signaling (AID 588514); also: nearly all actives have a fitted effect of over 70% in size; also: potency is read from the fitted curve at half-maximal effect;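 as to activation: 0% = vehicle only and 100% = reference agonist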
Sequence of Estrogen receptor (Homo sapiens) (P03372 whole entry, looked up): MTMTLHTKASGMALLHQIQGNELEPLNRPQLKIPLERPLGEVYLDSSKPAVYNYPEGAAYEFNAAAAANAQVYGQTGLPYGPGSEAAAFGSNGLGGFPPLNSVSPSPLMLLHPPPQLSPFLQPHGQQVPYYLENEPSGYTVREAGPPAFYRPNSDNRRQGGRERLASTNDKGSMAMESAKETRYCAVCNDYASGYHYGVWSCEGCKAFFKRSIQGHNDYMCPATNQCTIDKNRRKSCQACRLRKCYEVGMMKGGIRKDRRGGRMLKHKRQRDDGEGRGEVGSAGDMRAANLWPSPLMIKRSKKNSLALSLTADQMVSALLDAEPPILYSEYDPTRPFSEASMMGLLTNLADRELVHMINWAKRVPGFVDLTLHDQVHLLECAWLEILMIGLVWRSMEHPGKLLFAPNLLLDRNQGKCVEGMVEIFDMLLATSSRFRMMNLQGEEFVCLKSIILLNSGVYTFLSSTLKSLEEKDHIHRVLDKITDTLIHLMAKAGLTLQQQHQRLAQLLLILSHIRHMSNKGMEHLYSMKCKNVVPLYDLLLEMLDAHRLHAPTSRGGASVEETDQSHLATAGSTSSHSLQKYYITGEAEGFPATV
Procedure, shortened: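 Fluorescence from CCF4 cleavage reports ER-alpha-driven beta-lactamase expression in HEK 293 cells treated 18 hrs at 37 C. Data normalized to 17-beta-estradiol (20 nM) and DMSO, fitted to Hill equation.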

[2] = molecular target: Androgen receptor (Homo sapiens) (UniProt P10275); assay: qHTS assay for small molecule agonists of androgen receptor signaling (AID 588515; active = well fitted curve in the direction sought with a large enough effect in the signal ratio, with a control signal flat; inconclusive = small, poorly fitted or top-dose-only effect, or effect the other way, or a change in a side signal; inactive = no such curve, though single readings can be large or run the other way; the % refers to the signal ratio; also: % is scaled to controls: 0 for no effect and ±100 for the full control effect); conditions: AR-UAS-bla HEK293, beta-lactamase ratio, agonist 16 h; stronger effect = higher value
Sequence of Androgen receptor (Homo sapiens) (P10275 whole entry, looked up): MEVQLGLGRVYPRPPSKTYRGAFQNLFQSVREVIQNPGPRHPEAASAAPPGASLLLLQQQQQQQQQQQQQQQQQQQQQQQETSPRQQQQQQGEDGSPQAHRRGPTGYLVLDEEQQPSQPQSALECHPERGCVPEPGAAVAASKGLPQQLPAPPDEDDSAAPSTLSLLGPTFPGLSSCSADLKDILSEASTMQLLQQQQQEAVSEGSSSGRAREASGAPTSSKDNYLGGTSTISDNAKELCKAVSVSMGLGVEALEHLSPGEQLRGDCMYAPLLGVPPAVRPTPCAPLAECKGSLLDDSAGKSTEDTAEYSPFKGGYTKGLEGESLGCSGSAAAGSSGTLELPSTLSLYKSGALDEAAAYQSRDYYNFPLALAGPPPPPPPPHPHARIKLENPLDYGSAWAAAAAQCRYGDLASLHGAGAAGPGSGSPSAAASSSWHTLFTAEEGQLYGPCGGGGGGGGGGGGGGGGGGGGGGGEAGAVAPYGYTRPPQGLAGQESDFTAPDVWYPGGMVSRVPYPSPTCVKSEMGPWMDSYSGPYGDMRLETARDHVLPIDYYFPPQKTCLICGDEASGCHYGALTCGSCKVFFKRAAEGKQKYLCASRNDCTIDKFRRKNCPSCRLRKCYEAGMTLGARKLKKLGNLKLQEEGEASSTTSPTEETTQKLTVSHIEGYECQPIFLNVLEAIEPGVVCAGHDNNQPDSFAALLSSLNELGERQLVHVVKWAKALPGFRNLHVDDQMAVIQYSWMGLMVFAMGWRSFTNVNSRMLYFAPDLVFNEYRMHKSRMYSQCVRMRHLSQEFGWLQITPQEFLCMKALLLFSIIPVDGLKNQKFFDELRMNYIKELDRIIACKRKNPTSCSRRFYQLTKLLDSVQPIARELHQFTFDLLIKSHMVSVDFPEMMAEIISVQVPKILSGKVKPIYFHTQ
Procedure, shortened: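 Stimulation of an AR-responsive β-lactamase reporter in GripTite HEK293 cells was measured after 16 h compound exposure at 37 °C, via CCF4 fluorescence after 2 h RT. EC50 from Hill fits, normalized to R1881 at 30 nM.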

[3] = molecular target: Androgen receptor (Homo sapiens) (UniProt P10275); assay: qHTS assay for small molecule antagonists of androgen receptor signaling (AID 588516; active = well fitted curve in the direction sought with a large enough effect in the signal ratio, with a control signal flat, not every such curve was filed as active; inconclusive = small, poorly fitted or top-dose-only effect, or effect the other way, or a change in a side signal; inactive = no such curve, though single readings can be large or run the other way; the % refers to the signal ratio; also: % is scaled to controls: 0 for no effect and ±100 for the full control effect)
Procedure, shortened: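 AR-UAS-bla-GripTite HEK 293 cells (2000/well, 5 h at 37 C) received compound titrations, then R1881 at 10 nM final; after 16 h at 37 C, CCF4 dye 2 h RT, beta-lactamase fluorescence read; IC50 from Hill fits.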

[4] = molecular target: Bile acid receptor (Homo sapiens) (UniProt Q96RI1); assay: qHTS assay for small molecule antagonists of farnesoid X receptor signaling (AID 588526); also: potency is read from the fitted curve at half-maximal effect
Sequence of Bile acid receptor (Homo sapiens) (Q96RI1 whole entry, looked up): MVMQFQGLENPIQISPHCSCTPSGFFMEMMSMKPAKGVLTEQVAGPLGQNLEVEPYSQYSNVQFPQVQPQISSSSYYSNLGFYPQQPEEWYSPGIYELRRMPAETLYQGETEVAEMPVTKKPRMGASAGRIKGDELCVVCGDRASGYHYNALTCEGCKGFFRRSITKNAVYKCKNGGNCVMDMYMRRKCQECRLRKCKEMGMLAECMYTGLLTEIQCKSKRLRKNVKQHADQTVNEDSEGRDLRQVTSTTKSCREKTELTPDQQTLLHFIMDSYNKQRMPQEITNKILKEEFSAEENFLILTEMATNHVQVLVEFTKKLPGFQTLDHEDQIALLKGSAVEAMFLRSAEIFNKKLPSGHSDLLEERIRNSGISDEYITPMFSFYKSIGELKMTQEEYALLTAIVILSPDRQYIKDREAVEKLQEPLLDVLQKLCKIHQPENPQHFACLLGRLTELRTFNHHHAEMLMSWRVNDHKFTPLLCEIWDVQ
Procedure, shortened: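 Beta-lactamase reporter antagonist mode: HEK293T FXR-UAS-bla cells, titrated compound, CDCA stimulation, 16 h 37 C, CCF4 dye 2 h RT. Data normalized to CDCA 50 uM and DMSO; Hill-fit IC50.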

[5] = molecular target: Bile acid receptor (Homo sapiens) (UniProt Q96RI1); assay: qHTS assay for small molecule agonists of farnesoid X receptor signaling (AID 588527); conditions: HEK293T FXR-UAS-bla, beta-lactamase ratio, 16 h; activation: stronger effect = higher value;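 also: series mostly up to about 77 µM; 0% = vehicle basal and 100% = reference agonist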
Procedure, shortened: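 Quantitative HTS used FXR-UAS-bla HEK293T cells with 16 h compound incubation at 37 C. EC50 values came from concentration-response curves normalized to chenodeoxycholic acid.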

[6] = molecular target: Glucocorticoid receptor (Homo sapiens) (UniProt P04150); assay: qHTS assay for small molecule antagonists of glucocorticoid receptor signaling (AID 588533; active = well fitted inhibition curve with a large enough effect in the signal ratio, with a control signal flat, not every such curve was filed as active; inconclusive = small, poorly fitted or top-dose-only effect, or effect the other way, or a change in a side signal; the % refers to the signal ratio;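 also: cells stimulated with 2 nM dexamethasone as agonist; % is scaled to controls: 0 for no effect and ±100 for the full control effect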)
Sequence of Glucocorticoid receptor (Homo sapiens) (P04150 whole entry, looked up): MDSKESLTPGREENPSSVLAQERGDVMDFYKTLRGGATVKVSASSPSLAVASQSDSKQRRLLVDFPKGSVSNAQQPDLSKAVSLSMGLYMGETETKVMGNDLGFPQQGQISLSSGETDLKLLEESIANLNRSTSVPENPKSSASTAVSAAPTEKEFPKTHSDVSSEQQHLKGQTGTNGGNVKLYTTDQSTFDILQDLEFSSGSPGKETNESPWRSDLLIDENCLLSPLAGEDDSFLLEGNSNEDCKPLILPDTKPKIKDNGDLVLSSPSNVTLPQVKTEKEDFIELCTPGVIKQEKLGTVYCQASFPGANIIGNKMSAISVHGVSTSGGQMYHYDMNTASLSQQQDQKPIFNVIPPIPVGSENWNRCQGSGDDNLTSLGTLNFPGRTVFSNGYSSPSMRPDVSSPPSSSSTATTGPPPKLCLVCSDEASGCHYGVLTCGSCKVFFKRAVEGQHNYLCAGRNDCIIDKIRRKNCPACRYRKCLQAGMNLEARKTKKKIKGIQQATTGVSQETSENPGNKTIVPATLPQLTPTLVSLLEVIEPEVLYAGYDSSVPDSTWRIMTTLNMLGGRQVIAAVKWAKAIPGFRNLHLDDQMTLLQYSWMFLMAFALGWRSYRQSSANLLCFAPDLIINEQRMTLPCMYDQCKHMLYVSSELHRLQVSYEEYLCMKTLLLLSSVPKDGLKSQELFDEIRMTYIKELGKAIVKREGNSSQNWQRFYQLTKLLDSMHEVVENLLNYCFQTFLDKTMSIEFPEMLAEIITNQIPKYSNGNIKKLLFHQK
Procedure, shortened: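 Antagonist-mode qHTS: compound titrations added to GRE-bla HeLa cells, then dexamethasone 2 nM final; 18 h, 37 C. CCF4 FRET fluorescence normalized to dexamethasone and DMSO; IC50 from Hill fit.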

[7] = qHTS assay for small molecule activators of the nuclear factor-kappa B (NF-kB) signaling pathway (AID 651749; active = well fitted activation curve with a large enough effect in the signal ratio; inconclusive = small, poorly fitted or top-dose-only effect, or a change in a side signal; the % refers to the signal ratio; also: series mostly up to about 77 µM; % of control where 0% means no effect); conditions: NF-kB-bla ME-180 cells, beta-lactamase FRET ratio, 16 h; activation: stronger effect = higher value
Procedure, shortened: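 FRET-based beta-lactamase detection in ME-180 cells reports NF-kB response-element-driven transcription following overnight (16 hr) compound treatment.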

[8] = qHTS assay for small molecule activators of the human pregnane X receptor (PXR) signaling pathway (AID 720659; call rule not given here; also: 0% is about no effect)
[9] = qHTS assay for small molecule agonists of retinoid X receptor alpha signaling (AID 588544); conditions: HEK293T RXRa-UAS-bla, beta-lactamase reporter, 18 h; 530 nm emission
[10] = molecular target: Thyroid hormone receptor beta (Homo sapiens) (UniProt P10828); assay: qHTS assay for small molecule antagonists of thyroid hormone receptor beta signaling (AID 588547; active = well fitted inhibition curve with a large enough effect in the signal ratio, with a control signal flat, not every such curve was filed as active; inconclusive = small, poorly fitted or top-dose-only effect, or effect the other way, or a change in a side signal; the % refers to the signal ratio;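 also: cells stimulated with 0.4 nM T3 agonist during compound exposure; series mostly up to about 77 µM; % is scaled to controls: 0 for no effect and ±100 for the full control effect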); conditions: TR-UAS-bla HEK293, beta-lactamase ratio, antagonist mode, 18 h
Sequence of Thyroid hormone receptor beta (Homo sapiens) (P10828 whole entry, looked up): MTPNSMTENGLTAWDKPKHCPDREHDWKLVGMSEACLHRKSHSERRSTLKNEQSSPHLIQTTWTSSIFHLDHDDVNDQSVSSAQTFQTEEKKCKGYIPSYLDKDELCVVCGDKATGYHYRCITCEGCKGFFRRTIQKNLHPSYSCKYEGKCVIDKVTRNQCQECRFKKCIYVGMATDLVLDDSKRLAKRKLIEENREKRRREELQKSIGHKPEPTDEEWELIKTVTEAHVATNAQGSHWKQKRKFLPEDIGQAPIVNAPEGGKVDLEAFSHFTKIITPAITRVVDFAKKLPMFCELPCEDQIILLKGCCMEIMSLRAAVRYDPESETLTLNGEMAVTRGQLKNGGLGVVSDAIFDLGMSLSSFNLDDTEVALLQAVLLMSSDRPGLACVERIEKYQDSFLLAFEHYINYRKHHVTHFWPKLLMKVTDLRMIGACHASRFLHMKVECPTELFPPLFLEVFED
Procedure, shortened: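 Inhibition of T3-driven (0.4nM final) beta-lactamase reporter activity was measured over 0.59 nM to 92 uM compound after 18 h at 37 C. The cells were GripTite HEK293 TR-UAS-bla in charcoal/dextran-stripped serum, with CCF4 ratio read-out and IC50 from Hill fits.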

[11] = qHTS assay for small molecule agonists of the antioxidant response element (ARE) signaling pathway (AID 651741; active = well fitted activation curve with a large enough effect in the signal ratio; inconclusive = small, poorly fitted or top-dose-only effect, or effect the other way, or a change in a side signal; the % refers to the signal ratio; also: potency is read from the fitted curve at half-maximal effect; as to activation: % of control where 0% means no effect)
Procedure, shortened: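 Agonist activity is measured as ARE-driven beta-lactamase expression in a stable HepG2 reporter line, using 16 h compound treatment at 37 C and a FRET substrate fluorescence readout after 2 h.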

[12] = molecular target: Estrogen receptor (Homo sapiens) (UniProt P03372); assay: qHTS assay for small molecule antagonists of estrogen receptor alpha signaling (AID 588513; active = well fitted curve in the direction sought with a large enough effect in the signal ratio, with a control signal flat, not every such curve was filed as active; inconclusive = small, poorly fitted or top-dose-only effect, or effect the other way, or a change in a side signal; inactive = no such curve, though single readings can be large or run the other way; the % refers to the signal ratio; also: potency is read from the fitted curve at half-maximal effect)
Procedure, shortened: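 ER-alpha-UAS-bla GripTite HEK 293 cells in medium with 2% charcoal/dextran-treated FBS were preincubated 4 h at 37 C, dosed with compound (1:2 titration), stimulated with 0.5nM 17-beta-estradiol for 18 h, then read by CCF4 beta-lactamase fluorescence.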

COc1ccc(-c2ccccc2)cc1NNC(=O)OC(C)C
inactive: Potency [1] | activation [2] -16.7% | Potency [3] | Potency [4] | activation [5] 1.06% | Potency [6] | activation [7] -0.684% | outcome [8]

O=C1c2ccccc2C(=O)C1C(=O)C(c1ccccc1)c1ccc(Cl)cc1 (centres undefined)
active: Potency [11] 54.5 µM
inactive: Potency [1] | activation [2] -4.67% | activity change % (negative = inhibition) [10] 15% | activation [7] -3.47%
-4.27%: max response [9]

CCOP(=O)(OCC)SCS(=O)(=O)C(C)(C)C
inactive: Potency [1] | activation [2] 11.8% | Potency [4] | activation [5] -5.69% | Potency [6] | activity change % (negative = inhibition) [10] -16.4% | outcome [8]
4.6%: max response [9]

CNC(=O)Oc1cc(C)c(SC)c(C)c1
active: Potency [1] 25.1 µM
inactive: activation [2] 1.32% | Potency [3] | activation [5] 5.14% | Potency [6] | activity change % (negative = inhibition) [10] -16.8% | activation [7] -0.568%

CCC(C)(NC(=O)c1cc(Cl)c(C)c(Cl)c1)C(=O)CCl (centres undefined)
inactive: Potency [1] | Potency [4] | activation [5] -3.52% | Potency [6]

C=C1CC[C@H](O)C/C1=C/C=C1\CCC[C@]2(C)[C@@H]([C@H](C)CCCC(C)C)CC[C@@H]12
active: Potency [12] 15.8 µM [inconclusive] | Potency [11] 23.7 µM

O=C(O)C1(O)c2ccccc2-c2ccc(Cl)cc21 (centres undefined)
inactive: Potency [1] | activation [2] -1.34% | activation [5] 8.73% | Potency [6] | activation [7] 3.02% | outcome [8]
active: Potency [11] 48.6 µM

CCCCCCCCCCCCCCC(Br)C(=O)O (centres undefined)
-6.32%: max response [9]
active: Potency [11] 21.7 µM
inactive: Potency [1] | Potency [4] | activation [5] 4.69% | Potency [6] | activation [7] 5.98% | outcome [8]

Clc1ccc(-c2cc(Cl)c(Cl)cc2Cl)cc1Cl
inactive: Potency [1] | activation [2] -4.76% | activation [5] 4.78% | Potency [6] | activity change % (negative = inhibition) [10] -25.9% | activation [7] 5.08% | outcome [8]

COc1cc(OC)nc(NC(=O)NS(=O)(=O)c2ncccc2OCC(F)(F)F)n1
inactive: Potency [1] | Potency [4] | activation [5] 0.378% | Potency [6] | Potency [11] | activation [7] -0.186%
-19.3%: max response [9]

COc1cnc(OC)n2nc(NS(=O)(=O)c3c(OCC(F)F)cccc3C(F)(F)F)nc12
inactive: Potency [12] | activity change % (negative = inhibition) [10] 9.04% | outcome [8]

CCCCOCCOC(C)=O
inactive: Potency [1] | Potency [4] | activation [5] 1.59% | Potency [6] | activity change % (negative = inhibition) [10] -3.6% | outcome [8]
-13.2%: max response [9]

Cc1[nH]c(=O)n(C(C)(C)C)c(=O)c1Cl
inactive: Potency [1] | activation [2] 0.796% | Potency [3] | Potency [4] | activation [5] 0.517% | activity change % (negative = inhibition) [10] 8.21% | activation [7] -0.578% | outcome [8]
-0.982%: max response [9]

O=C(Nc1ccccc1)Nc1cnns1
inactive: Potency [1] | Potency [4] | activation [5] -0.107% | Potency [6] | activity change % (negative = inhibition) [10] 24.1% | activation [7] 0.693%

COP(=O)(OC)OC(Br)C(Cl)(Cl)Br (centres undefined)
active: Potency [11] 24.3 µM
inactive: Potency [1] | activation [2] 4.22% | Potency [4]

CCOc1nc(F)cc2nc(S(=O)(=O)Nc3c(Cl)cccc3Cl)nn12
inactive: Potency [1] | Potency [4] | activation [5] -0.748% | activity change % (negative = inhibition) [10] -10.3% | outcome [8]
3.57%: max response [9]

CC(C)(C)C(O)C(Oc1ccc(-c2ccccc2)cc1)n1cncn1 (centres undefined)
active: Potency [11] 68.6 µM
inactive: Potency [1] | activation [2] -4.84% | Potency [4] | activation [5] 2.98% | Potency [6] | activity change % (negative = inhibition) [10] -13.8% | activation [7] -1.06%

CCOP(=O)(NC(C)C)Oc1ccc(S(C)(=O)=O)c(C)c1 (centres undefined)
inactive: Potency [1] | activation [2] 6.06% | Potency [3] | Potency [4] | activation [5] -2.2% | Potency [6] | activity change % (negative = inhibition) [10] 9.01% | Potency [11] | activation [7] -0.438%

O=C(Nc1ccccc1)Nc1ccnc(Cl)c1
inactive: Potency [1] | activation [2] 10.1% | Potency [3] | Potency [4] | activation [5] -3.44% | activity change % (negative = inhibition) [10] 16% | activation [7] -0.762%

CC1(C)CC/C(=C\c2ccc(Cl)cc2)C1(O)Cn1cncn1 (centres undefined)
6%: max response [9]
inactive: Potency [1] | activation [2] -0.862% | Potency [3] | Potency [6]

CCOc1nc(C(Cl)(Cl)Cl)ns1
inactive: Potency [12] | activity change % (negative = inhibition) [10] 11.9% | activation [7] 0.185%

CNC(=O)O/N=C/C(C)(C)S(C)(=O)=O
inactive: Potency [1] | activation [2] 1.32% | Potency [6] | activation [7] -1.23% | outcome [8]

C#CCN1C(=O)COc2cc(F)c(N3C(=O)C4=C(CCCC4)C3=O)cc21
inactive: Potency [1] | activation [2] 8.69% | Potency [3] | Potency [6] | activation [7] -1.45% | outcome [8]
-8.78%: max response [9]

CC(C)(C)[C@@H](O)/C(=C\c1ccc(Cl)cc1Cl)n1cncn1
active: Potency [4] 44.7 µM | Potency [11] 68.6 µM
inactive: Potency [1] | activation [5] 0.6% | Potency [6] | activity change % (negative = inhibition) [10] -11.6%
